High-throughput results deposited in PubChem BioAssay by National Center for Advancing Translational Sciences (NCATS).
CtBP-E1A inh – CtBP/E1A binding inhibition. AlphaScreen GST-E1A/His-CtBP binding, 1536-well; stronger effect = lower value. activity change, % (no concentration beside the values). 340,000 compounds, 0.49% hits. AID 651724; in the data active = activity change below about -65%; inconclusive = mostly about -30% to -63%; also: % is scaled to controls: 0 for no effect and ±100 for the full control effect
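AlphaScreen with 125 nM GST-E1A and 125 nM His-CtBP (5X stocks) in Tris pH 8.0, 300 mM NaCl, BSA, Tween 20, TCEP. Compounds preincubated 2 h at 37 deg C, then glutathione donor/nickel acceptor beads added for 1 h at 37 deg C in dark.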
G9a block – blocks human histone lysine methyltransferase G9a | Q96KQ7 | G9a H3K9 monomethylation, AlphaScreen, 2 h | Potency, µM (highest dose often 102 µM), inactives show at the top dose activity, negative = inhibition, most hits filed as inhibitors | 350,000 compounds, 8.8% hits; also: potency is read from the fitted curve at half-maximal effect; % is scaled to controls: 0 for no effect and ±100 for the full control effect; nearly all actives have a fitted effect of over 75% in size
Target sequence (Q96KQ7 913-1193 limits assumed): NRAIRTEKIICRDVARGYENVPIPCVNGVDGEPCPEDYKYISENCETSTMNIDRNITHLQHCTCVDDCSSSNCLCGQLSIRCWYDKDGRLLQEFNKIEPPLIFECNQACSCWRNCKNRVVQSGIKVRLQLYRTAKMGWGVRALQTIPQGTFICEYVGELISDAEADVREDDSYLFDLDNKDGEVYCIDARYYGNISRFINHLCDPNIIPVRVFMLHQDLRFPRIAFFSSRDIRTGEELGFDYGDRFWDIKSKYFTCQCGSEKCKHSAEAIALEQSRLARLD
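Readings reflect AlphaScreen signal from monomethyl-H3K9 antibody detection. HMT at 20 nM; substrate b-H3K9 500 nM; cofactor SAM 20 uM; 2 h RT reaction; compounds tested as titrations in qHTS with 15 min preincubation.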
HP1b binding inh – HP1-beta chromodomain-methylated histone interaction inhibition. AID 540317. AlphaScreen HP1-beta / biotin-H3K9me3 peptide binding. 390,000 compounds, 0.56% hits. P83916. Potency, µM (series often up to 114 µM), without a hit: top-dose activity change, negative = inhibition, most hits filed as inhibitors; also: potency is read from the fitted curve at half-maximal effect; nearly all actives have a fitted effect of over 70% in size
Target sequence (P83916 whole entry, looked up): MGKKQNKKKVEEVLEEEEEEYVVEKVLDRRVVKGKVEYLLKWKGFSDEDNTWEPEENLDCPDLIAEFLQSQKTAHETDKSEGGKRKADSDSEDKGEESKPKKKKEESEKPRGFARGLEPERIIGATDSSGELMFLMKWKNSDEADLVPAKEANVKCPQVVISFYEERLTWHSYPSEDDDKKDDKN
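HP1-beta protein (50 nM final) preincubated 30 min at room temperature with biotinylated H3(1-18)K9me3 peptide (50 nM) in PBS pH 7.4, 0.01% Tween-20, then compound added for 30 min. AlphaScreen streptavidin donor/nickel chelate acceptor beads (10 ug/mL final), 30 min dark, luminescence read.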
JMJD2A Tudor inh – blocks the human JMJD2A Tudor domain; O75164; AlphaScreen JMJD2A-Tudor / H3K4me3 peptide binding; Potency, µM (doses to about 114 µM), without a hit: at the top dose activity change, negative = inhibition, hits mostly inhibitors; 390,000 compounds, 4.4% hits; also: potency is read from the fitted curve at half-maximal effect; % is scaled to controls: 0 for no effect and ±100 for the full control effect; nearly all actives have a fitted effect of over 50% in size
Six1-Eya2 inh – Six1/Eya2 interaction inhibition; Q15475+O00167; AlphaScreen GST-Six1/His-Eya2 binding, biochemical; stronger effect = lower value; activity change, % (concentration not given with the values); 360,000 compounds, 0.56% hits; AID 651725; in the data active = activity change below about -65%; inconclusive = mostly about -30% to -63%; also: % is scaled to controls: 0 for no effect and ±100 for the full control effect
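Homogeneous AlphaScreen proximity assay pairing GST-Six1 with His-tagged Eya2 (added as 5X mix: 250 nM and 500 nM) in 50 mM Tris pH 8.0, 300 mM NaCl, 1 mM TCEP. Glutathione donor and nickel acceptor beads; 1 h, 37 °C, dark.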
BAZ2B block – inhibitors of human BAZ2B bromodomain | AlphaScreen BAZ2B-H3K14Ac peptide displacement | Q9UIF8 | Potency, µM (top dose mostly 114 µM), inactives show at the highest dose activity change, negative = inhibition, hits mostly inhibitors | 360,000 compounds, 4.4% hits; also: potency is read from the fitted curve at half-maximal effect; % is scaled to controls: 0 for no effect and ±100 for the full control effect; nearly all actives have a fitted effect of over 60% in size
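Protein-peptide AlphaScreen: BAZ2B 50 nM, b-H3K14Ac 50 nM, 1x PBS pH 7.4 + 0.01% Tween-20. Preincubation 30 min RT; cpd 30 min RT (top 110 uM); beads 20 min RT, light-protected.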
Active calls of the source: *; ? = inconclusive; . = no result shown; ! = not confirmed by another sample; [ ] = another dose, or the depositor's remark. A selection: hits, their analogues and other compounds. The true share with any hit is near 10%. Unless noted, calls follow the shape of the dose curve; as a rule, active = well fitted inhibition curve with a large enough effect; inconclusive = small, poorly fitted or top-dose-only effect; inactive = no such curve, though single readings can be large or run the other way.

SMILES	CtBP-E1A inh	G9a block	HP1b binding inh	JMJD2A Tudor inh	Six1-Eya2 inh	BAZ2B block
CCOC(=O)C1Nc2ccc(C)cc2C2C=CCC12 (stereo not drawn)	.	.	-16%	56µM*	-3	.
Cc1ccc(Nc2nc3c(s2)CCC3)c(C)c1	-5	?	13%	-27%[57.1 µM]	-6	-29%
c1cc2c3c(cccc3c1)NC1(CCCC1)N2	10	.	-16%	?	-7	.
CC(=O)c1c(COC(=O)c2ccncc2)nc2ccccc2[n+]1[O-]	-2	1µM*	10%	-2%	-9	40µM*
O=C(Nc1cccc(Cl)c1)c1ccc(OC(=S)N2CCOCC2)cc1	23	-24%	40%	-11%	-1	0%
CC(C)c1ccc2occ(CC(=O)N(Cc3ccc(F)cc3)C3CCS(=O)(=O)C3)c2c1 (stereo not drawn)	.	-2%[59 µM]	20%	-24%	.	-9%
CNS(=O)(=O)c1ccc(N=Cc2c(C)[nH]n(-c3ccc(C)cc3C)c2=O)cc1	-2	?	14%	7%	-2	-26%
COc1ccccc1CNC(=O)Cn1cc2c(n1)-c1c(oc(C(=O)N3CCOCC3)c1C)CC2	.	-8%[59 µM]	40%	-8%	.	-35%
CCC(=O)c1ccc2c(c1)N(CCCN(C)C)c1ccccc1S2	1	14µM*!	5%	-32%	3	.
CCn1c(C)nc2cc(C(=O)NNC(=S)Nc3ccc(F)cc3)ccc21	-3	45µM*	26%	-6%	4	0%
CC(=O)Nc1ccc(NC(=O)CSc2ccc(C(F)(F)F)cc2[N+](=O)[O-])cc1	-16	45µM*	9%	-9%	7	-10%
CN1CCN(c2ccc(NC(=O)c3ccc4c(c3)OCCO4)cc2)CC1	5	45µM*	6%	-18%	-3	-16%
O=C(O)c1cccc(S(=O)(=O)NCCc2ccccc2)c1	.	-7%	10%	-17%[11.4 µM]	-4	-7%
O=C(NCC1CCCO1)/C(=C\c1ccccc1)NC(=O)c1ccccc1 (stereo not drawn)	5	.	-4%	-13%	6	-8%
COc1ccc(Cl)cc1NC(=O)Cn1cc2c(n1)CCC(C)C2 (stereo not drawn)	.	-6%[59 µM]	20%	-8%	.	0%
COc1cc(-c2nc3ccc(Cl)cn3c2Nc2ccc3c(c2)OCO3)ccc1O	.	13µM*	?	32µM*	.	.
Cc1c(Cl)cccc1-n1nc(C)c2c(C(=O)NCc3ccccc3)cc(C3CC3)nc21	.	?	23%	-10%	.	8%[57.1 µM]
CCOc1ccc(-n2c(-c3ccc(OC)cc3)cc3c2CC(C)(C)CC3=O)cc1	.	14µM*	-24%	16µM*	.	13µM*
CC1=NN(C(N)=S)C(=O)C1N=Nc1c(Br)cc(Br)cc1Br (stereo not drawn)	-18	0%[0.501 µM]	-18%	56µM*	-10	28µM*
CCCOc1ccc(N2CC(C(=O)Nc3cccc(Cl)c3Cl)CC2=O)cc1 (stereo not drawn)	.	-21%[59 µM]	47%	-17%	.	-13%
c1ccc2c(CNc3ccc(CNc4ncn[nH]4)cc3)cccc2c1	-12	?	?	56µM*	-23	45µM*
Cc1ccc(CN2CCN(Cc3ccc(Oc4ncccn4)cc3)CC2CCO)cc1 (stereo not drawn)	-10	29%[12.7 µM]	39%	-4%	-4	-11%
COc1ccccc1C(=O)NNC(=S)NC(=O)c1ccco1	-11	28µM*	24%	-29%	-4	7%
O=C(CSc1ccc2ccccc2c1)N1CCN(c2ccc(O)cc2)CC1	-11	16µM*	-28%	50µM*	1	50µM*
Cc1ccc(N=Nc2ccc(O)cc2)c(Br)c1	-20	.	?	35µM*	?	45µM*
SMILES	CtBP-E1A inh	G9a block	HP1b binding inh	JMJD2A Tudor inh	Six1-Eya2 inh	BAZ2B block
COc1ccc(OCCN2CCOCC2)cc1	5	32µM*	?	50µM*	3	?
CC1(C)CC(=O)C(CC2C(=O)CC(C)(C)CC2=O)C(=O)C1	3	22µM*	28%	-9%	8	-3%
CC(=O)c1ccc(NC(=O)CN2C(=O)c3cccnc3Sc3ccccc32)cc1	.	8%[59 µM]	55%	-14%	.	28%
COc1cc(OC)c2c(C)cc(=O)oc2c1C(CCN1CCCC(C)C1)c1ccc(N(C)C)cc1 (stereo not drawn)	.	.	?	28µM*	.	.
COc1cccc(C(=O)N/N=C/c2ccc(Oc3ccc([N+](=O)[O-])cn3)c(OC)c2)c1	-8	?	-13%	-34%	-15	-33%
COc1ccc(-n2c(C)cc(C3=NNC(=NC4CC4)SC3)c2C)cc1	-3	42%	?	?	1	-11%
CCCOc1ccc(C(=O)Nc2ccc(NC(=O)c3ccccc3)c(C)c2)cc1	.	?	3%	-15%	.	2%
COc1ccc(CCNC(=S)N2CCN(S(=O)(=O)c3ccc(C)cc3)CC2)cc1	-12	50µM*	6%	3%	-15	10%
COC(=O)/C(C#N)=C/c1c(N2CCN(c3ccc(OC)cc3)CC2)nc2c(C)cccn2c1=O	?	?	?	11µM*	?	?
COc1cc(NS(=O)(=O)c2ccc(N/C=C(\C#N)c3nc4cc(Cl)ccc4o3)cc2)nc(OC)n1	-3	-7%[59 µM]	16%	?	-18	-39%
O=C(C1CCC(Cn2c(=O)c3sccc3n(Cc3ccccc3)c2=O)CC1)N1CCOCC1 (stereo not drawn)	.	8%[59 µM]	12%	-12%	.	-15%
O=C(Cn1c(=O)c(C(F)(F)F)nc2ccccc21)Nc1cccc(Br)c1	.	1%[59 µM]	32%	1%	.	1%
CN1C(=O)C2CCCCN2c2ccc(C(=O)NCc3ccccc3Br)cc21 (stereo not drawn)	.	5%[59 µM]	10%[57 µM]	-27%	.	-25%
NC(=O)c1c(NC(=O)CN2CCOCC2)sc2c1CCC2	-3	25µM*	42%	-15%	-12	.
